Pf Dd2 growth = inhibitors of Plasmodium falciparum Dd2 growth; P. falciparum Dd2 growth, SYBR Green, 72 h; Potency, µM (top dose mostly 28.9 µM), inactives show at the highest dose activity, negative = inhibition, hits mostly inhibitors; 120,000 compounds, 4.3% hits; AID 1347417; active = well fitted inhibition curve with a large enough effect;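 also: plate controls were DMSO vehicle for no effect and reference drug for full effect; nearly all actives have a fitted effect of over 65% in size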
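Readout: SYBR Green fluorescence, 485 nm excitation, 535 nm emission, after ~16 h lysis at 37C. Before that, Dd2-infected red cells (2.5% hematocrit) grew 72 h with compound, 29 uM top final concentration.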
An asterisk follows results filed as active; i = inactive; [ ] = another dose, or the depositor's remark. Shown is part of a subset that was picked to be rich in hits. Potency is read from the fitted curve at half-maximal effect.

SMILES	Pf Dd2 growth
Cc1ccc2nc(-c3cccc(NC(=O)CSc4ccc(Cl)cc4)c3)oc2c1	11µM*
Cc1ccc(-c2ncc(C(=O)N(C)Cc3nc(CC(C)C)no3)c(=O)[nH]2)cc1	-1%
COc1ccc(-c2nc(C)nc3c2CCN(Cc2cccn2C)CC3)cc1	i
O=C(c1n[nH]c(=O)c2ccccc12)N1CCN(C(=O)N2CC3CC(C2)[C@H]2CCCC(=O)N2C3)CC1 (stereo not given in full)	7%
Cc1ccc(N(C)S(=O)(=O)c2ccc3[nH]c4c(c3c2)CCCC4)cc1	-17%
COc1ccc(-c2cc(C[C@H]3CNCC[C@H]3CC(=O)Nc3nccs3)no2)cc1	-7%[44.1 µM]
Cc1ccc(N2CC(c3noc(-c4cnccn4)n3)CC2=O)cc1 (stereo not given)	19%
COCCCNC(=O)CSc1nc2c(sc3ccccc32)c(=O)n1CCCC(=O)NCCOC	-20%
CCCn1c(C)cnc1CC1CCCN(S(C)(=O)=O)C1 (stereo not given)	-4%
O=C(c1ccccc1)N1CCC(Cc2nc(C3CCOCC3)no2)CC1	40%
Cc1nc(-c2ccccc2)cc([C@H]2CN3CC[C@H]2C[C@@H]3CNC(=O)C2CCC2)n1	i
COCCNC(=O)c1coc(CN2CCN(C/C=C/c3ccccc3)CC2)n1	-29%
CN(C(=O)c1ccc(F)cc1)C1CCCc2ccccc21 (stereo not given)	i
CCc1nc2c(c(-c3ccc(OC)cc3)n1)CCN(C(=O)c1ccccc1)CC2	-22%
COc1ncccc1-c1cnc2[nH]cc(CC(=O)Nc3ccccc3)c2c1	i
Cn1c([C@H]2CCN(Cc3ccccc3)C2)nc2ccccc21	i
O=C(NCc1ccccc1)[C@@H]1Cc2nc[nH]c2CN1Cc1ccc(Cl)cc1	-9%[44.1 µM]
O=C(Cn1c(=O)oc2ccccc21)NCC12CCCC=C1NC(=O)CC2 (stereo not given)	-6%
Cc1cnc(CC2CCCNC2)n1C(C)C (stereo not given)	10%
COc1ccc(C(=O)NC[C@H]2C[C@@H]3CCN2C[C@@H]3c2cc(-c3ccc(N(C)C)cc3)nc(C)n2)cc1	i
Cc1ccc(-c2noc(-c3nc(-c4ccccn4)no3)n2)cc1	-22%
O=C([C@@H]1C[C@@H](c2ccc(F)cc2)N(Cc2ccccc2)C1)N1CCN(c2ccccn2)CC1	7.1µM*
CNC(=O)N1C[C@@H](CN(C)C)[C@H](NC(=O)CC2CCCC2)C1	18%
O=C(C1CCCC1)N1CC2(CCN(C3CCCCC3)C2)Cc2ccccc21 (stereo not given)	10µM*
Cc1ccc(C2NC(=O)N(CC(=O)Nc3ccc(Br)cc3F)C3=C2C(=O)OC3)cc1 (stereo not given)	-1%
SMILES	Pf Dd2 growth
CN1C(=O)Cc2cc(S(=O)(=O)N3CCN(c4ccc(Cl)cc4)CC3)ccc21	-1%
CN1C[C@@H](NC(=O)c2ccc(F)cc2)C[C@H]1c1nc(-c2ccncc2)no1	i
Cc1nc(-c2ccccc2)n(Cc2nc(-c3ccc(Cl)cc3)oc2C)c(=O)c1CCO	i
O=c1n(-c2ccncc2)nc2n1CCN(Cc1ccccc1)C2	-3%[44.1 µM]
O=C1C2=C(Nc3ccccc3SC2c2ccc(Cl)c(Cl)c2)c2ccccc21 (stereo not given)	3.5µM*
CC(=O)N1CCC(N2C[C@@H](F)[C@@H](OCc3nc4ccccc4o3)C2)CC1	-2%[44.1 µM]
Cc1ccc2nc(-c3ccc(C)c(NC(=O)CSc4ccc(Cl)cc4)c3)oc2c1	0%
COc1ccc2c(CNCc3cccs3)c(C(=O)O)n(Cc3ccc(C)cc3)c2c1	-6%
CN1C[C@@H](NC(=O)c2ccc(-c3ccccc3)cc2)C[C@H]1c1nc(-c2ccncc2)no1	11µM*
CC(C)CNC(=O)Cc1c[nH]c2ncc(-c3cnn(C)c3)cc12	i
Cc1nc(-c2ccccc2)cc([C@H]2CN3CC[C@H]2C[C@@H]3CNC(=O)C2CC2)n1	i
O=C(Nc1ccc2c(N3CCCCC3)ncnc2c1)c1ccsc1	7.1µM*
O=C(NC1CCN(c2cc(-c3ccc(F)cc3)[nH]n2)C1)c1ccc2[nH]ccc2c1 (stereo not given)	5µM*
O=C(N[C@H]1CO[C@H]2[C@@H]1OC[C@@H]2n1nnnc1-c1ccccc1)C1CC1	-5%[44.1 µM]
COC(=O)N1CCC2(CC1)Cc1ccccc1NC2=O	-17%[44.1 µM]
Cc1cc(C(=O)Nc2ccc(-n3c(C)nc4ccccc4c3=O)cc2)ccc1[N+](=O)[O-]	-4%
O=C1CCN(S(=O)(=O)c2ccccc2)CCCN(C(=O)Cc2c[nH]c3ccccc23)CCN1	-28%
COc1ccccc1C(=O)N1CC(Oc2ccc(-c3nc(-c4ccccc4)no3)cc2)C1	20%[5.79 µM]
Cc1cn2nc(C(=O)N3CCN(C(=O)c4ccco4)CC3)cc2c(N2CCCC2)n1	i
O=C(NCc1ccccc1F)c1ccc2c(c1)CN(CC1=Cc3ccccc3OC1)CCO2	-3%
CCOc1cccc(CC(=O)NCc2ccc3c(c2)CCN3C(=O)c2cccc(C)c2)c1OCC	-14%
COc1ccc(C2c3[nH]c4ccc(OC)cc4c3CCN2C(=O)Nc2ccccc2)cc1 (stereo not given)	6.3µM*
Cc1oc(-c2ccccc2Cl)nc1CN1C(=O)CN=C(c2ccccc2)c2cc(Cl)ccc21	-12%
C#CCOc1c(Br)cc(C2C(C(=O)OC)=C(C)NC3=C2C(=O)c2ccccc23)cc1OCC (stereo not given)	i
O=C1N(CCCCOc2ccccc2)c2ccccc2NC12CCNCC2	7.9µM*
SMILES	Pf Dd2 growth
O=C(CCC1CCN(C(=O)[C@@H]2C[C@@H]3C=C[C@H]2C3)CC1)Nc1ccc2c(c1)OCCO2	-21%
CN(C)c1ccc(CNC(=O)Cn2c(-c3cccs3)cc3cc(Cl)ccc32)cc1	-6%
O=C(c1ccc(Cl)nc1)N1CCn2c(nnc2-c2ccccc2)C1	-3%[44.1 µM]
COc1cccc(C(=O)NC[C@@H]2CC[C@H]3C[C@@H]2C3(C)C)c1	11µM*
Cc1cnc(-c2ccccc2)n1C1CCCN(C(=O)c2ccnn2C)C1 (stereo not given)	-29%
O=C(Cc1c[nH]c2ncc(-c3ccc(F)c(Cl)c3)cc12)NCc1cccnc1	4.5µM*
CC(=O)NC[C@H]1C[C@@H]2CCN1C[C@@H]2c1cc(-c2ccc(F)cc2)nc(C)n1	i
Cc1ccc(NC(=O)N2C[C@@H](F)C[C@H]2C(=O)N2CCc3ccccc3C2)c(C)c1	-22%
COc1cccc(C(=O)N2CCC3(CC2)N=C(c2cccc(Br)c2)NO3)c1	-23%
CN1CCCC2(CCN(C(=O)Cc3cccc4ccccc34)C2)C1=O (stereo not given)	-14%
O=C(COc1ccccc1)N1CCCC(Nc2ccc(F)cc2)C1 (stereo not given)	-7%
COc1ccc(C(=O)N[C@@H]2CCC[C@@H]2C(=O)NCCC(C)C)cn1	-12%
O=C(NCc1ccncc1)c1nc(-c2cccnc2)c2cnccn12	-1%
Cn1c([C@H]2CCN(Cc3ccc(Cl)cc3)C2)nc2ccccc21	i
Cc1nc(-c2ccccc2Br)cc([C@H]2CN3CC[C@H]2C[C@@H]3CNC(=O)NC2CCCCC2)n1	i
O=C(NC1CCS(=O)(=O)C1)C1CCN(c2cnn(Cc3ccccc3)c(=O)c2)C1 (stereo not given)	-21%
Cn1nc(-c2ccc(F)cc2)cc1[C@H]1CN2CC[C@H]1C[C@@H]2COC(=O)Nc1cccc(C(F)(F)F)c1	-19%
COC(=O)[C@H]1CCCN1C(=O)[C@@H]1[C@@H](NC(=O)NC(C)C)CCN1C(=O)c1cccn1C	26%[44.1 µM]
Cc1cnc(CCNC(=O)Nc2ccc3c(c2)OCCO3)n1C1CCC1	5µM*
CC(C)CCNC[C@H]1O[C@H](Cc2cc(-c3ccc(F)cc3)on2)CC[C@@H]1O	3.5µM*
CC(C)CCCC(=O)N1CCC2(CC1)Nc1ccccc1NC2=O	-16%
O=C(c1nc(-c2ccc(Cl)nc2)c2cnccn12)N1CCCC1	9%
CCCCN(CCCC)S(=O)(=O)c1ccc2oc(C(=O)NCc3ccc(C)cc3)c(C)c2c1	8.9µM*
